Laboratory results: PubChem BioAssay AID651820 (National Center for Advancing Translational Sciences (NCATS), 2012)
Hit rate of the full screen: of about 340,000 compounds, about 12,000 (3.5%) were called active. Another 18% or so got no clear call; they are omitted. This is one part of a sample in which actives are shown more often than they occur. Calls follow the shape of the dose curve; as a rule, active = well fitted inhibition curve with a large enough effect; inconclusive = small, poorly fitted or top-dose-only effect, or another doubt; inactive = no such curve, though single readings can be large or run the other way.

Experiment: qHTS Assay for Inhibitors of Hepatitis C Virus (HCV)
Settings: Huh7.5.1 HCVcc-Cre infection, luciferase reporter, 44 h; series mostly up to 41.8 µM; activity change, negative = inhibition: at the top concentration
Method in brief: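 Reporter virus HCVcc-Cre (~0.5 moi) infects cells exposed to compound; seeding density 1,000 cells/well with 4 h settling beforehand. Luminescence, 15 sec read, taken 44 h post-infection following a 15 min RT substrate incubation.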
% is scaled to controls: 0 for no effect and ±100 for the full control effect; potency is read from the fitted curve at half-maximal effect.

| Structure (SMILES) | activity change, negative = inhibition | Potency |
| --- | --- | --- |
| CC1(C)CC(=O)C=C(c2ccc(Cl)c(C(F)(F)F)c2)C1 | 9.91% (inactive) |  |
| Cc1ccc(NC(=O)C2CCCN2C(=O)OCc2ccccc2)cc1C (stereo not drawn) | -3.3% (inactive) |  |
| O=C(CNC(=O)c1ccccc1F)OCC(=O)c1c[nH]c2ccccc12 | 7.77% (inactive) |  |
| Cc1ccc(NC(=O)CCC(=O)N2CCC(c3ccccc3)=N2)cc1S(=O)(=O)N1CCCCC1 | 13.3% (inactive) |  |
| CCCCC[C@@H]1C=C(C(=O)O)[C@H](c2ccc(C#N)cc2)N1S(=O)(=O)c1ccc(C)cc1 | -5.15% (inactive) |  |
| O=C(Cn1nnc(-c2ccccc2)n1)NC(=O)NC1CCCC1 | 31.6% (inactive) |  |
| O=C(Nc1ccccn1)C1CCN(S(=O)(=O)c2ccccc2)CC1 | -29.9% (inactive) |  |
| O=C(NCC1CCCO1)c1cc2c(s1)CCCC2 (stereo not drawn) | -18.7% (inactive) |  |
| CCOC(=O)CSc1nnc(-c2cccc(Br)c2)o1 | 15.7% (inactive) |  |
| Cc1c[n+]([O-])ccc1[N+](=O)[O-] | -10.3% (inactive) |  |
| Cc1ccc(NC(=O)c2cccc(S(=O)(=O)N3CCCc4ccccc43)c2)nc1 |  | 10 µM (active) |
| CC(Sc1nncn1C)C(=O)NCCC1=CCCCC1 (stereo not drawn) | 14.8% (inactive) |  |
| Cc1ccc(Cn2c(C)c3cnn(CC(=O)NCCN4CCOCC4)c(=O)c3c2C)cc1 | 3.09% (inactive) |  |
| CCCCNS(=O)(=O)CCNCc1ccccc1OC | 5.73% (inactive) |  |
| COc1ccc(/C=N/NS(=O)(=O)c2ccc(NC(C)=O)cc2)cc1 | -10.6% (inactive) |  |
| CCSc1nnc(NC(=O)c2ccc(C)cc2)s1 | 13.7% (inactive) |  |
| CCn1c(COc2ccccc2)nnc1SCC(=O)Nc1ccc2c(c1)OCCO2 | 6% (inactive) |  |
| Cn1c(-c2ccc(F)cc2)cc2onc(-c3ccccc3Cl)c2c1=O | 15.1% (inactive) |  |
| Cc1ccnc(SCCn2c(Br)nc3c2c(=O)[nH]c(=O)n3C)n1 | -9.01% (inactive) |  |
| O=C(c1cnccn1)N1CCN(S(=O)(=O)c2cccc(Cl)c2)CC1 | 5.65% (inactive) |  |
| CCOC(=O)C1=C(C)N=C2c3ccccc3C(=O)C2C1c1ccc(Br)cc1 (stereo not drawn) | -21.8% (inactive) |  |
| CC(C)CC(N=C1NC(C)(C)Cc2ccccc21)C(=O)O (stereo not drawn) | 11% (inactive) |  |

| Structure (SMILES) | activity change, negative = inhibition | Potency |
| --- | --- | --- |
| CCc1nnc(NC(=O)C2CCN(C(=O)c3ccccc3C)CC2)s1 | 14.9% (inactive) |  |
| c1ccc2sc(NN=C3CCCC3)nc2c1 | -20.9% (inactive) |  |
| CCOc1ccc(NC(=O)COC(=O)C2CCC(=O)N2)c([N+](=O)[O-])c1 (stereo not drawn) | 21.4% (inactive) |  |
| Cc1noc(C)c1NC(=O)Nc1ccc2c(c1)C(=O)N([C@H](C)CO)C[C@H](C)[C@@H](CN(C)S(=O)(=O)c1cn(C)cn1)O2 | 12.7% (inactive) |  |
| CN(C)S(=O)(=O)c1cccc(NC(=O)COc2ccc3ccccc3c2)c1 |  | 22.4 µM (active) |
| O=C(Nc1cc(S(=O)(=O)N2CCCCC2)ccc1Cl)C1COc2ccccc2O1 (stereo not drawn) |  | 11.2 µM (active) |
| COc1cccc(NC(=O)c2ccc(S(=O)(=O)N(C)C)cc2)c1 | -9.93% (inactive) |  |
| Cc1sc2ncnc(N3CCC(C(=O)Nc4ccc(F)cc4Cl)CC3)c2c1C |  | 11.2 µM (active) |
| COc1cc(NC(=S)NCc2ccco2)c(OC)cc1Cl | -10.1% (inactive) |  |
| O=C1N[C@@H](Cc2ccccc2)C(=O)N2[C@@H]3N(S(=O)(=O)c4ccc(F)cc4)c4ccccc4[C@]3(Br)C[C@@H]12 | 2.9% (inactive) |  |
| CN(c1ccccc1)S(=O)(=O)c1cccc(NC(=O)Cc2c(F)cccc2Cl)c1 |  | 8.91 µM (active) |
| CC(C)COc1ccc(C(=O)NNC(=O)CCC(=O)c2cccs2)cc1 | 1.77% (inactive) |  |
| O=c1[nH]c(CSc2ncc(-c3ccc(F)cc3)n2Cc2ccco2)nc2ccccc12 |  | 25.1 µM (active) |
| O=c1[nH]c2c(c(=O)n1-c1ccccc1)CCO2 | 25.9% (inactive) |  |
| O=C(CSc1n[nH]c(-c2cccs2)n1)N1CCCCC1 | -15% (inactive) |  |
| CCOc1ccc2nc(N(CCN(C)C)C(=O)c3ccc4ccccc4c3)sc2c1 | -27.4% (inactive) |  |
| COc1cc(OC)cc(C(=O)NNC(=O)CNC(=O)c2ccc(Br)o2)c1 | 10.2% (inactive) |  |
| Cc1ccc(NC(=O)COC(=O)C2CC2)cc1S(=O)(=O)N1CCOCC1 | 11% (inactive) |  |
| NC(=O)NC(CC(=O)NNC(=O)c1ccccn1)c1ccc(Cl)cc1 (stereo not drawn) | 0.701% (inactive) |  |
| Cc1ccc(C(=O)NCC(=O)NC2CC2)cc1 | 15.4% (inactive) |  |
| O=C1N[C@H](Cc2ccccc2)C(=O)N[C@H]1Cc1cn(S(=O)(=O)c2ccccc2)c2ccccc12 | 8.46% (inactive) |  |
| CCCCNC(=O)C(C)N(CCN(C)C)C(=O)CCCN1C(=O)NC(c2ccc(Cl)cc2)C(C(=O)OCc2ccccc2)=C1C (stereo not drawn) |  | 11.2 µM (active) |

| Structure (SMILES) | activity change, negative = inhibition | Potency |
| --- | --- | --- |
| O=C(NCc1ccccc1Cl)c1ccc2c(=O)n(CC3CCCO3)c(=S)[nH]c2c1 (stereo not drawn) |  | 6.31 µM (active) |
| CCOc1ccccc1C(=O)NCCCn1ccnc1 | 31.5% (inactive) |  |
| Cc1nc2ccc(N)nc2nc1C | 25.2% (inactive) |  |
| O=C(c1ccccc1)N1CCN(c2ccc([N+](=O)[O-])c(NCc3ccco3)c2)CC1 |  | 8.91 µM (active) |
| Nc1nc(-c2ccccc2)cc(-c2ccccc2)n1 |  | 10 µM (active) |
| COc1ccc(C)cc1NC(=O)NCc1ccccn1 | 0.829% (inactive) |  |
| Cc1cc(C)n(CC(O)COc2ccc(C(C)(C)C)cc2)n1 (stereo not drawn) | 12.2% (inactive) |  |
| Cc1nn(-c2ccccc2)c(C)c1C(=O)OCC(=O)NC(=O)NC1CCCCC1 | -6.4% (inactive) |  |
| Nc1cc(=O)n(Cc2ccccc2)c(=O)n1Cc1ccccc1 | 19.8% (inactive) |  |
| COc1ccccc1/C=C/C1=NC(=C\N(C)C)/C(=O)O1 |  | 11.2 µM (active) |
| Oc1ccc(/C=N/Nc2ccc(C(F)(F)F)cn2)cc1O |  | 3.55 µM (active) |
| COc1ccc(CNC(=O)COC(=O)c2ccc(C)c(S(=O)(=O)N3CCOCC3)c2)cc1OC | -3.02% (inactive) |  |
| COC(=O)CC(CC(=O)OC)n1cccc1 | 12.6% (inactive) |  |
| COc1ccc(OC)c(C2C3=C(N=c4s/c(=C\c5cccc(O)c5)c(=O)n42)c2ccccc2CC3)c1 (stereo not drawn) |  | 10 µM (active) |
| COc1ccccc1N(CC(=O)Nc1c(C)n(C)n(-c2ccccc2)c1=O)S(=O)(=O)c1ccccc1 | -1.73% (inactive) |  |
| CCCCCCCCCCOC(=O)Cn1c(COc2cccc(OC)c2)[n+](C)c2ccccc21 | -14.4% (inactive) |  |
| CC(NC(=O)COC(=O)Cn1cc(C(F)(F)F)ccc1=O)c1ccccc1 (stereo not drawn) | 15.9% (inactive) |  |
| Cc1cccc(CC2(O)C(=O)Nc3ccccc32)n1 (stereo not drawn) | 4.09% (inactive) |  |
| COC1C(CO)OC(n2cnc3c(=S)nc(N)[nH]c32)C1O (stereo not drawn) | 21.9% (inactive) |  |
| O=c1c2ccccc2nc2n1C(CSc1ccc(Cl)cc1)CN2 (stereo not drawn) | -18.2% (inactive) |  |
| CCNCCC(=O)N1c2ccccc2Sc2ccc(NC(=O)OCC)cc21 |  | 12.6 µM (active) |
| CN(c1ccc(C(=O)N2CCc3ccccc3C2)cc1)S(C)(=O)=O | -3.55% (inactive) |  |

| Structure (SMILES) | activity change, negative = inhibition | Potency |
| --- | --- | --- |
| COc1ccc(-n2nc(C(=O)NCC(=O)N3CCCCCC3)c3ccccc3c2=O)cc1Cl |  | 11.2 µM (active) |
| Cc1ccc(NC(=O)CN(C)C(=O)c2ccc(Cl)c(S(=O)(=O)NCc3ccco3)c2)cc1 | -9.16% (inactive) |  |
| Cc1csc(=O)n1CC(=O)OCC(=O)N(CC(C)C)c1c(N)n(Cc2ccccc2)c(=O)[nH]c1=O | 0.0195% (inactive) |  |
| Cc1nccn1CC(=O)N/N=C/c1ccc(O)c(O)c1 | 11.8% (inactive) |  |
| Nc1ncnc2c1ncn2[C@@H]1O[C@H](CNS(=O)(=O)c2ccc(-c3ccno3)s2)[C@@H](O)[C@H]1O | 2.29% (inactive) |  |
| Cc1ccc(Nc2nc(N)nc(CN3CCN(Cc4ccccc4)CC3)n2)cc1Cl | -23.6% (inactive) |  |
| O=C(COC(=O)c1cc[n+]([O-])cc1)Nc1ccc(Cl)c(C(F)(F)F)c1 | 0.896% (inactive) |  |
| COC(=O)c1ccc(NCC(=O)c2ccccc2)cc1 | -4.54% (inactive) |  |
| Cc1ccc(-n2c(SCC(=O)N3c4ccccc4Sc4ccccc43)nnc2-c2ccncc2)cc1 | 7.58% (inactive) |  |
| COc1cc(OC)cc(C(=O)NC(C(=O)N2CCC2)C(C)C)c1 (stereo not drawn) | -12.1% (inactive) |  |
| CC1CCCCC12NC(=O)N(CC(=O)N1CCN(c3ccccc3)CC1)C2=O (stereo not drawn) | -9.42% (inactive) |  |
| Cc1cccc2sc(N(CCCN(C)C)C(=O)CCS(=O)(=O)c3ccccc3)nc12 | 7.99% (inactive) |  |
| COc1cccc(N(CC(=O)Nc2cccc(N(C)S(C)(=O)=O)c2)S(C)(=O)=O)c1 | -10.5% (inactive) |  |
| CCCCNCCS(=O)(=O)NCc1ccccc1 | 9.37% (inactive) |  |
| Cc1ccc(C)c(NC(=O)COC(=O)CSc2ccccc2)c1 | -8.78% (inactive) |  |
| C[C@H](CO)N1C[C@H](C)[C@@H](CN(C)C(=O)Nc2ccc3c(c2)OCO3)Oc2c(cccc2N(C)C)C1=O | 4.83% (inactive) |  |
| CC(C)Cc1nnc(NC(=O)CCNC(=O)c2ccccc2Cl)s1 | 7.34% (inactive) |  |
| CCN(CC(=O)Nc1cc(Cl)ccc1C)C(=O)CN1C(=O)NC2(CCCC2)C1=O | 14% (inactive) |  |
| COC(=O)c1ccc(CSc2ccc(S(=O)(=O)N3CCCCC3)cn2)cc1 | -14.1% (inactive) |  |
| COc1ccc(NC(=O)C2=NNC(=O)CC2)cc1S(=O)(=O)N1CCCCC1 | 10.7% (inactive) |  |
| Cc1ccc2nc(-c3cccnc3)c(NC3CCCC3)n2c1 | -28.5% (inactive) |  |
| CN(C)CCCCCN(C)Cc1cc2ccccc2o1 |  | 3.16 µM (active) |

| Structure (SMILES) | activity change, negative = inhibition | Potency |
| --- | --- | --- |
| Cc1ccsc1C(=O)NC1CCCCC1C (stereo not drawn) | 4.79% (inactive) |  |
| CC1(C)C[C@H]2C3=CCC4[C@@]5(C)CC[C@H](O)[C@](C)(CO)C5CC[C@@]4(C)[C@]3(C)C[C@@H](O)[C@@]2(CO)[C@@H](O)[C@@H]1O (stereo partly drawn) | 8.47% (inactive) |  |
| Cc1ccc(Nc2c3c(nc4ccccc24)CCC3)cc1 | -80.9% (inactive) |  |
| N=c1n(CCc2ccccc2)c2ccccc2n1Cc1ccccc1F |  | 12.6 µM (active) |
| Cc1cc(C)n2nc(C(=O)OC(C)C(=O)c3cc(C)c(C)cc3C)nc2n1 (stereo not drawn) | 3.37% (inactive) |  |
| COC(=O)c1sc(NC(=O)c2csc3c2CCCC3)nc1C |  | 11.2 µM (active) |
| CCNS(=O)(=O)c1ccc(CCC(=O)N2CCN(c3cc(Cl)ccc3C)CC2)cc1 |  | 11.2 µM (active) |
| CCOc1cc(NC(=S)NCc2ccco2)c(OCC)cc1NC(=O)c1ccco1 |  | 2.82 µM (active) |
| COc1ccccc1N(CC(=O)N/N=C(\C)c1ccccc1O)S(=O)(=O)c1ccc(C)cc1 |  | 10 µM (active) |
| COc1ccc(C(=O)OCC(=O)Nc2ccc3[nH]c(=O)[nH]c3c2)c(OC)c1OC | -8.43% (inactive) |  |
| O=C(Nc1ccccc1Cl)/C(Cl)=C(\Cl)S(=O)c1ccccc1 (stereo not drawn) |  | 11.2 µM (active) |
| CC1=C(C(N)=O)C(c2ccc(Br)cc2)n2ncnc2N1 (stereo not drawn) | 6.56% (inactive) |  |
| CCN(CC(=O)Nc1ccc(OC)cc1)C(=O)c1ccc(=O)n(Cc2ccccc2)n1 | 0.141% (inactive) |  |
| COc1ccc(/C=C/C(=O)OCC(=O)NC2CCCCCC2)cc1OC | -10.7% (inactive) |  |
| NS(=O)(=O)c1ccc(CNC(=S)NC(=O)c2ccco2)cc1 | 13.4% (inactive) |  |
| CN1CCN(c2ccc(NC(=O)c3cc(Cl)c4c(c3)OCCO4)cc2)CC1 |  | 10 µM (active) |
| Cc1ccc(Cc2cnc(NC(=O)/C(C#N)=C/c3ccc(-c4cccc([N+](=O)[O-])c4)o3)s2)cc1 | -8.13% (inactive) |  |
| CCCCC(C(=O)OCC(=O)c1ccc(OC)cc1)N1C(=O)c2ccccc2C1=O (stereo not drawn) | -29.6% (inactive) |  |
| Cc1cccc(NC(=O)N2CC3CC(C2)c2cccc(=O)n2C3)c1 (stereo not drawn) | 18.3% (inactive) |  |
| COc1cccc(C=CC(=O)C=CC=Cc2ccccc2)c1 | 0.583% (inactive) |  |
